# GLP1R ag – GLP-1 receptor (human) agonism. HEK293 GLP-1R CRE-luciferase, luminescence, 4-6 h; cells express a hypersensitive GLP-1R form. AID 624172. Potency, µM (doses to about 45.6 µM), for the others: at the top dose activation, usual class: activators. 0.007% of 380,000 active; further: % of control where 0% means no effect
# Target sequence (P43220 whole entry, looked up): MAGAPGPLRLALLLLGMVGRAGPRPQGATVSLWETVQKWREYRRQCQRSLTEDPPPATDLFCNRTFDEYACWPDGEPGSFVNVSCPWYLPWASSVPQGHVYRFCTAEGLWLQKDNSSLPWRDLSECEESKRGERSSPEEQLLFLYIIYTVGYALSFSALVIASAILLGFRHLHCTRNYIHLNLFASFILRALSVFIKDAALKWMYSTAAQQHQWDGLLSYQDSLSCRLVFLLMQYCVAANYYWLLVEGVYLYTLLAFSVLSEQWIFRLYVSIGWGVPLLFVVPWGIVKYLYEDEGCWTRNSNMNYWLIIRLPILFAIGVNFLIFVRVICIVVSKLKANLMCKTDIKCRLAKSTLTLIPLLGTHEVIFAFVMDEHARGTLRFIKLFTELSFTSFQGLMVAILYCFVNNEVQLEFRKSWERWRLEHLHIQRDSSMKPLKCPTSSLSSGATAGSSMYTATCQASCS
# GLP-1R inv ag – inverse agonists of human GLP-1 receptor; AID 624417; P43220; Potency, µM (highest dose often 38.3 µM), inactives show at the highest dose activity change, negative = inhibition, actives largely listed as inhibitors; HEK293 GLP-1R CRE-luciferase, luminescence, 24 h; GLP-1R form is constitutively active; 1.6% of 410,000 active; further: on the % scale 0 is the no-effect control and ±100 the full control effect; nearly all actives have a fitted effect of over 55% in size
#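 Constitutively active GLP-1R drives a cAMP-responsive luciferase in stably transfected HEK293 cells; test compounds are added after overnight (12 h) attachment and left 24 hr, and signal loss in luminescence marks inhibition.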
# Mito fusion act – mitochondrial division inhibition or fusion activation. S. cerevisiae fusion-defective mutant growth rescue, CellTiterGlo 48 h. Potency, µM (titrated, usually from 46.1 µM), for the others: top-dose growth rescue (activation), usual class: activators. 0.23% of 320,000 active. AID 485298; further: % of control where 0% means no effect; nearly all actives have a fitted effect of over 45% in size
#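 Growth-rescue viability read-out: after 48 h at the non-permissive 37C in glycerol/ethanol YPEG, yeast mitochondrial fusion mutants are measured by CellTiterGlo luminescence; compounds (23 nl pinned per well) restoring growth score as division inhibitors or fusion activators.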
# BRCA1 expr act – BRCA1 expression activation. Potency, µM (top dose mostly 46.1 µM), inactives show top-dose activation, actives largely listed as activators. AID 624202. 1.1% of 380,000 active. MCF7-BRCA1-FFLuc reporter, luminescence, 48 h; response scale: scaled: vehicle 0%, 10 µM genistein 100%; further: nearly all actives have a fitted effect of over 80% in size
#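 MCF7-BRCA1-FFLuc, 2000 cells/well; 2 h attach, 37 °C/5% CO2; compound 48 h; luciferase substrate 15 min; luminescence end-point. Norm. to genistein 10 microM max activation and DMSO; concentration-response curves fitted.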
# HEK293 tox – cytotoxicity counter-screen for GLP-1 receptor inverse agonists; Potency, µM (top dose mostly 38.3 µM), for inactives: top-dose activity change, negative = inhibition, most hits filed as inhibitors; 0.13% of 410,000 active; HEK293 cAMP-luciferase reporter cells, luminescence, 24 h;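 further: loss of luciferase light is scored as toxicity; on the % scale 0 is the no-effect control and ±100 the full control effect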
#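 MLSMR compounds, 24 hr on cells at 37 deg C/5% CO2; luminescence after luciferase reagent (12 min RT). Inhibition counted as the undesired cytotoxic outcome.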
# Numbers without * were called inactive; ? = inconclusive; . = not tested or not shown; [ ] = remark or other dose. In the library only some 2.8% were active in any assay of this set; here they are far more common. The call rests on the fitted dose curve; in most records, active means well fitted curve in the direction sought with a large enough effect; inconclusive means small, poorly fitted or top-dose-only effect, or another doubt; inactive means no such curve, though single readings can be large; an effect the other way counts as inactive or inconclusive. Potency means the concentration at half of the fitted maximal effect.
SMILES,GLP1R ag,GLP-1R inv ag,Mito fusion act,BRCA1 expr act,HEK293 tox
O=C(Cc1cccs1)Nc1nc2c(s1)CCCC2,13%,0%,15%,4µM*,13%
CCOc1ccc(NC(=O)c2c(NC(=O)c3ccco3)sc3c2CCC(C(C)(C)C)C3)cc1 (centres undefined),.,17%,.,.,13%
Cc1ccc(-c2noc(C3CCCN(C(=O)c4ccccc4)C3)n2)o1 (centres undefined),9%,10%,-2%,10µM*,-14%
CN(C(=O)c1ccc(NC(=O)C2CCCN(C(=O)OC(C)(C)C)C2)cc1)C1CCC1 (centres undefined),7%,10%,.,-17%,1%
O=C(OCC(=O)N1CCCC1)c1cccc(Br)c1,13%,12%,0%,28%,-2%
Cc1nc(N2CCN(c3ccccn3)CC2)c2c(C)c(C(=O)Nc3c(C)cc(Br)cc3C)sc2n1,-3%,2µM*,15%,-2%,4%
CCOc1ccc(Nc2nc(N)nc(CCl)n2)cc1,?,5µM*,-9%,-35%,?
O=C(CCSCc1cccc(Cl)c1)NCCC1=CCCCC1,3%,10µM*,27%,3%,-6%
CN(C)S(=O)(=O)n1cc(/C=C(\NC(=O)c2ccccc2F)C(=O)N2CCOCC2)c2ccccc21,-7%,2%,-1%,2%,-1%
O=C(NCCc1ccc(Cl)cc1)C1CCN(S(=O)(=O)N2CCCC2)CC1,-1%,-7%,-2%,6%,8%
O=C(Nc1ccc(O)cc1)C1CCCO1 (centres undefined),-5%,1%,-2%,-4%,9%
Cc1cccc(NC(=S)NC(C)(C)CC(C)(C)C)c1,22%,10µM*,-7%,-2%,?
CCOc1ccc(N(Cc2ccccc2)C(=O)c2nc(SC)ncc2Cl)cc1,.,?,.,.,2%
COc1ccc(OC)c2nc3c(C(=O)NCCN(C)C)cccc3nc12,-23%,?,.,-84%,7.1µM*
CCc1cccc(C)c1NC(=O)CN1CCCN(Cc2ccc(C)cc2)S1(=O)=O,.,-12%,.,.,-13%
CCCCCc1nnc(NC(=O)C2COc3ccccc3O2)s1 (centres undefined),2%,12%,7%[9.22 µM],15%,0%
Cc1ccc(NC(=O)NC2CCCCCCC2)cc1,-4%,6%,-1%,?,1%
CC12CCC(O)CC1=CCC1C2CCC2(C)C1CCC21CCC(=O)O1 (centres undefined),1%,64%,20µM*,-32%,1%
CCOC(=O)CC1=NN(c2ccccc2)C(=O)C1,0%,1%[7.66 µM],2%,-22%,-2%[7.66 µM]
CCc1ccc(Oc2cc(C)nc(N)n2)cc1,7%,0%,0%,3.2µM*,-2%
COc1ccc(C2CC(c3cccs3)=NN2C(=O)CSc2nnnn2C)cc1OC (centres undefined),13%,6%,-1%,-4%,-7%
COc1ccc(C(=O)NCc2nnc(SCC(=O)NC3CCCCC3)o2)cc1,8%,8%,3%,-4%,-3%
CCCc1cnc(NCCNCC(O)COc2ccc(Cl)c(Cl)c2)nc1 (centres undefined),3%,5µM*,-16%,-79%,?
CN(C)CCC1Sc2ccccc2Oc2ccccc21 (centres undefined),10%,?,-10%,-15%,?
CC(C)(C)Nc1nc2cc([N+](=O)[O-])ccc2o1,-1%,-5%,-4%,22%,2%
SMILES,GLP1R ag,GLP-1R inv ag,Mito fusion act,BRCA1 expr act,HEK293 tox
Cc1ccc(CNC(=O)C(Cc2ccccc2)NS(=O)(=O)c2ccc(Br)s2)cc1 (centres undefined),7%,10µM*,18µM*,-55%,-10%
O=C(Cn1c(C(F)(F)F)nc2ccccc21)c1ccccc1,1%,?,-2%,24%,-13%
CCC(C)n1c(SCc2c(F)cccc2Cl)nc2ccsc2c1=O (centres undefined),.,?,.,.,-2%
Cc1ccc(C(=O)O/N=C/c2c(C)nn(C)c2Cl)cc1,29%,3%,9%,-3%,-13%
COC(=O)[C@@]12C[C@@H](CC(=O)NCCCCc3ccccc3)C(=O)N(Cc3ccco3)C1=CCC(C)(C)C2,.,10µM*,.,.,-11%
C[C@H]1CN([C@@H](C)CO)C(=O)CCCn2cc(nn2)CO[C@@H]1CN(C)S(=O)(=O)c1ccc2ccccc2c1,2%,1%,.,17%,6%
Cc1ccc(C)c(NC(=O)CSc2nccn2-c2cccc(C)c2C)c1,.,13µM*,.,.,5%
Cc1cc(Cl)ccc1Nc1ncccc1C(N)=O,17%,?,?,4.5µM*,2%
CC[C@]12c3[nH]c4cc(CCC(=O)N(C)C)ccc4c3CCN1C(=O)[C@@H](CC(=O)NCCc1ccccn1)C[C@@H]2C(=O)N1CCN(C(=O)c2ccco2)CC1,-3%,17%,.,36%,-12%
Brc1cccc(-c2nnc3n2CCCCC3)c1,-10%,3%,1%,-10%,10%
Cc1nnsc1-c1nc2ccccc2n1C(CCc1ccccc1)c1nc2ccccc2[nH]1 (centres undefined),.,11µM*,.,.,-16%
COc1ccccc1C1CC(c2ccco2)=NN1c1ccccc1 (centres undefined),-2%,10µM*,21%,-20%,170%
CCC1=NN(C(=O)c2ccc(Cl)cc2)C(O)(c2ccccc2)C1 (centres undefined),0%,?,-7%,-18%,-20%
Cc1ccc(O)c(-c2cc(-c3cccc(Br)c3)n[nH]2)c1,19%,10µM*,0%,17%,-37%
Cc1cnc(C(=O)OCC(=O)c2c[nH]c3ccccc23)cn1,-30%,15%,0%,-11%,0%
Nc1nnc(SCC(=O)OCC(=O)Nc2ccccc2F)s1,-3%,3%,-4%,8%,-2%
COc1ccc(N(CC(=O)Nc2ccc(F)cc2F)S(=O)(=O)c2c(C)nn(C)c2C)cc1,-2%,8%,0%,4%,-12%
CCCCOc1ccc(C2CCC(C(C)=O)C(C)C2)cc1 (centres undefined),14%,?,-1%,10µM*,13%
COC(=O)c1cc(NC(=O)c2cc(-c3ccccc3Cl)oc2C(F)(F)F)ccc1N1CCOCC1,13%,4µM*,-4%,-51%,-29%
CCCn1c(=O)c2ccccc2n2c(SCCOc3ccccc3F)nnc12,7%,-6%,24%,-7%,3%
COCCn1c(C)cc(C(=O)COC(=O)c2ccccc2Br)c1C,-3%,?,-4%,-32%,-5%
Cc1onc(-c2ccccc2)c1C(=O)N/N=C/c1ccc([N+](=O)[O-])s1,-2%,?,11µM*,-97%,?
CC(=O)Nc1ccc(C(=O)OCc2ccc(F)cc2Cl)cc1,16%,?,13µM*,6%,-2%

# Bioassay records from PubChem.
